Rows were chosen to be rich in hits. Some 2.4% of all compounds tested hit in one or more screens of this group.
D2 ag-1: activates the human D2 dopamine receptor; P14416; DiscoveRx PathHunter D2 beta-arrestin, luminescence, 90 min; 100% = 57 uM dopamine signal; activation, % (no concentration beside the values); hit rate 0.084% among 360,000; AID 624465; in the data active means activation above about 40%
Target sequence (P14416 whole entry, looked up): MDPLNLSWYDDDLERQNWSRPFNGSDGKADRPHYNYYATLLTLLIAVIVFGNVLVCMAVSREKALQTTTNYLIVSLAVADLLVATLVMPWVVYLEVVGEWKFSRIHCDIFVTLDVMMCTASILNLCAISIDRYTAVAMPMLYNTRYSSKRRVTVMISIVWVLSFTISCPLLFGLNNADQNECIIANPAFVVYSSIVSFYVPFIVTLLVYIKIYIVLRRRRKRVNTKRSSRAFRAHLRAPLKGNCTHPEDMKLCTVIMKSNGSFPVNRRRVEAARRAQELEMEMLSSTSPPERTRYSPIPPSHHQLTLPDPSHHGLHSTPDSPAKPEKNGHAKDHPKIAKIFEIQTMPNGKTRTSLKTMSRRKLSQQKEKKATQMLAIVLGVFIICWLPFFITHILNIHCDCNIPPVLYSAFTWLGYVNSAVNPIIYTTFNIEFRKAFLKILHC
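Agonist mode: compounds alone added to overnight-plated D2 PathHunter cells for 90 min at 37 C, with 57 uM final dopamine (EC100) defining full response. Beta-arrestin recruitment detected by chemiluminescent reagent, read after 1 h at ambient temperature.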
D2 PAM-1: positive allosteric modulators of human D2 dopamine receptor; P14416; DiscoveRx D2 beta-arrestin cells, luminescence, 90 min; 100% = 57 uM dopamine signal; potentiation, % (concentration not given with the values); hit rate 0.23% among 360,000; AID 624464; in the data active means potentiation above about 50%
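PathHunter D2 cells, attached overnight at 37 deg C, received compound in DMSO plus dopamine at EC20 (50 nM final) for 90 min at 37 deg C. Beta-arrestin recruitment was read as luminescence after 1 h with detection reagent at ambient temperature.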
D2 antag: antagonists of human D2 dopamine receptor; P14416; HEK293 TREx D2 cells, calcium flux, dopamine EC80; inhibition, % at 10 µM; hit rate 2% among 340,000; AID 485344; in the data active means inhibition above about 30%; inactive means below that, where a call was filed; further: 0% is about no effect
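Measurement of antagonist activity uses fluorescent calcium dye in inducible HEK293 T-REx D2 cells: 10 s baseline, compound addition with 180 s read, EC80 dopamine addition with a further 180 s read.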
D2 ag-2: agonists of human D2 dopamine receptor. hit rate 0.53% among 340,000. activation, % at 2 µM. P14416. HEK293 T-REx D2 cells, calcium flux agonist mode;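 active means activation over 3 SD above normal in the single-dose calcium agonist read, cut at about 30% in these data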; further: 0% is about no effect
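Agonism scored from kinetic calcium signal (1 read/sec, 180 s) following compound pin transfer, after a 10 s baseline. Cells: HEK293 Trex line expressing inducible D2 receptor coupled to calcium, dye-loaded after overnight culture at 30 C.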
D2 PAM-2: positive allosteric modulators of human D2 dopamine receptor | P14416 | HEK293 T-REx D2, calcium flux, EC20 dopamine potentiation | potentiation, % at 10 µM | hit rate 0.34% among 340,000;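 active means potentiation over 3 SD above the plate norm, cut at about 30% in these data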; further: 0% is about no effect
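Tetracycline-induced Hek293 Trex D2 cells, force-coupled to calcium, loaded with no-wash calcium dye. Compound added with 180 s kinetic read for agonism, then EC20 dopamine and a further 180 s read for potentiation.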
* marks the source's active call; other numbers are inactive results; ? = inconclusive; nt = no result given.

SMILES	D2 ag-1	D2 PAM-1	D2 antag	D2 ag-2	D2 PAM-2
COc1ccc(C(=O)Nc2c3c(nn2C(C)(C)C)CS(=O)(=O)C3)cc1OC	-4.2	-6.1	35.1*	0.3	13.7
CCOc1ccc(-c2c(C(=O)N/N=C/c3ccccc3)nnn2-c2nonc2N)cc1	0.5	-7.3	-2.3	3.8	28.3
O=C(Cc1ccc(Cl)cc1)Nc1nnc2n1CCS2	nt	nt	nt	-0.6	nt
CC1(C(=O)NNC(=O)c2ccc([N+](=O)[O-])cc2)CC1(Br)Br (stereo unspecified)	-5.1	-27.9	37.1*	0.1	3.5
Cc1ccc(CCNC(=O)c2cc3c(-c4ccccc4F)nn(C)c3s2)cc1	nt	nt	nt	0.4	-14.2
COc1cc(C(=O)OCC(=O)Nc2ccccc2C(=O)NC2CC2)c([N+](=O)[O-])cc1OC	-1.2	-0.1	34.1*	-0.2	-9.7
Cc1oc(-c2ccccc2)nc1CSc1nc2c(c(=O)[nH]1)CCC2	1.9	-1.7	35.1*	-0.3	6.4
COCCCNCCCOc1ccc(Cl)cc1Br	-0.9	-45.6	-39.1	-0.8	-19.7
Cc1ccc(NC(=O)CN2C(=O)COc3ccc(S(=O)(=O)N4CCCCC4)cc32)cc1N(C)C	nt	nt	nt	-2.0	-0.3
COc1ccc(N2CCN(C(=O)CSc3nnc4n3C(C)(C)Cc3ccccc3-4)CC2)cc1	-1.7	-0.2	-6.0	-0.6	18.6
Cc1ccc(N2C(=O)c3cccc4c([N+](=O)[O-])ccc(c34)C2=O)c2cccnc12	-3.1	-11.5	19.3	3.1	3.5
CCCSc1nc(=S)n(Cc2ccccc2)c(C)c1C(C)=O	6.1	-3.7	43.1*	-0.8	-7.6
CN1CC(=O)N(CC(=O)Nc2cccc(C#N)c2)c2ccccc2C1=O	nt	nt	nt	0.1	-6.5
CCNC(=S)N1CCN(CCN2C(=O)c3cccc4cccc(c34)C2=O)CC1	0.5	10.0	43.5*	-0.1	13.8
O=C(O)Cc1ccc(-n2cccc2)cc1	-0.1	-5.6	37.1*	-0.5	0.5
COc1ccc(OC)c(S(=O)(=O)Nc2ccc(O)c3ccccc23)c1	?	88.6*	-15.3	-0.1	0.4
[N-]=C=C1C(=S)NC(=O)[C@H]([n+]2ccccc2)[C@H]1c1ccc(Cl)cc1	5.1	-4.7	-9.1	0.8	6.0
CCOc1ccc(C(CC(=O)O)NC(=O)C(CC)c2ccccc2)cc1 (stereo unspecified)	4.0	-4.0	35.3*	0.6	-6.2
O=C(c1ccccc1)N1CCc2cc(CNS(=O)(=O)c3ccccc3Cl)ccc21	nt	nt	nt	nt	-5.9
Cn1c(CCC(=O)O)nc2cc(S(=O)(=O)N3CCCCC3)ccc21	5.5	-2.5	32.5*	0.5	18.7
O=C(CN1CCN(c2ccc(O)cc2)CC1)Nc1ccc(S(=O)(=O)N2CCCC2)cc1	48.9*	27.7	nt	nt	nt
COc1ccc(CN2CCC(N(CCc3ccccc3)Cc3ccccc3)CC2)c(OC)c1	-1.2	-17.2	34.9*	-1.1	-31.9
CCOC(=O)c1noc2ncnc(Nc3cc(Cl)c(OC)cc3OC)c12	nt	nt	nt	-0.3	-10.4
COc1ccc(S(=O)(=O)NCc2cn3c(C)csc3n2)cc1F	-2.1	1.6	31.7*	0.2	8.1
COCCn1nnnc1SCC(=O)c1ccc(F)cc1	-7.6	-18.6	38.8*	1.0	4.6
SMILES	D2 ag-1	D2 PAM-1	D2 antag	D2 ag-2	D2 PAM-2
Cc1cc(C(=O)COC(=O)c2cc(O)c3ccccc3c2O)c(C)n1CC1CCCO1 (stereo unspecified)	?	82.7*	7.7	1.5	-2.7
COCCCNc1ncnc2c1cnn2-c1ccc(F)cc1	nt	nt	nt	0.6	6.8
Nc1nc2c(ncn2[C@@H]2O[C@H](CNS(=O)(=O)C3CC3)[C@@H](O)[C@H]2O)c(=O)[nH]1	-2.4	-6.4	nt	nt	nt
Nc1nc(-c2ccc(Cl)cc2)cn1N	-3.4	-6.0	30.2*	0.1	4.9
OCCC1CN(Cc2cccc(-n3cccn3)c2)CCN1Cc1ccccc1 (stereo unspecified)	-1.8	-25.5	57.8*	0.2	-21.9
CCN(CC)CCCNC(=O)C(C)Sc1nc(-c2ccccc2)cc(C(F)(F)F)n1 (stereo unspecified)	-2.7	-10.5	31.2*	-0.2	-8.3
c1ccc(C2=NN(c3ccccc3)CC2)cc1	-3.8	-13.3	3.7	-0.4	8.6
C=CCNC(=O)c1cc(Cl)ccc1Cl	-0.3	-3.9	-15.2	-0.1	32.7*
Cc1csc2ncnc(NC3CCN(Cc4ccccc4)CC3)c12	-1.4	-2.0	78.6*	-2.6	-21.1
COc1ccc(OC)c(S(=O)(=O)NCc2cn3c(C)csc3n2)c1	-3.5	-12.9	nt	nt	-19.5
CC1(C)C=C(c2ccc(C=O)s2)CC(C)(C)N1C=O	1.5	-13.6	19.2	-0.3	10.0
CCOC(=O)CNC(c1ccccc1)c1cc(Br)ccc1NC(=O)CCN1CCOCC1 (stereo unspecified)	-6.6	-21.4	37.9*	0.2	-26.8
COc1cc(-c2csc(C)n2)ccc1O	-0.7	-16.2	0.4	0.9	-7.5
COc1ccc(Cl)cc1NC(=O)C(OC)c1ccccc1 (stereo unspecified)	-2.6	-22.9	30.0*	-0.4	9.8
CCOc1ccc(S(=O)(=O)Nc2ccc(C(=O)N3CCCC3)cc2)cc1C(N)=O	6.0	2.5	14.2	0.8	6.3
NNC(=O)c1ccc(COCC(F)(F)F)cc1	-1.3	-4.5	52.9*	0.4	0.9
O=C(Nc1ccc2c(c1)C(=O)NC2=O)c1ccc(S(=O)(=O)N2CCCC2)cc1	-0.5	0.2	30.8*	-0.4	-14.7
Cc1ccc(-n2cc(-c3ccccc3)c3c(NC4CCCC4)ncnc32)cc1	nt	nt	nt	0.4	3.6
CC(C)OC(=O)C1C(=O)CC(C)(O)C(C(=O)OC(C)C)C1c1cccc(O)c1 (stereo unspecified)	-3.5	-3.0	31.8*	1.7	-7.2
CN(C)Cc1c(O)ccc2cc(-c3nc4ccccc4n3C)c(=O)oc12	2.9	-2.3	13.9	20.2	3.7
CCCNCC1COc2ccccc2O1 (stereo unspecified)	0.2	-13.7	32.5*	12.8	-29.2
CCCCn1c(-c2ccc(OC(F)F)cc2)nc2c1c(=O)[nH]c(=O)n2CC(C)C	2.7	-0.3	-2.4	-2.2	32.7*
CCOC(=O)c1ccc(NC(=O)c2c(NCc3cc(OC)c(OC)cc3OC)sc3c2CCCC3)cc1	nt	nt	nt	1.0	22.6
CCCCN(CC)CCNC(=O)c1cc2c(=O)n(CC)c3ccccc3c2s1	-1.9	-18.5	35.7*	-3.1	8.3
O=C(COC(=O)C1CCN(c2ccc(C(F)(F)F)cn2)CC1)Nc1ncc(Cl)cc1Cl	-1.4	-1.2	34.7*	0.2	1.1
CN(C)CCNC(=O)c1ccc(CS(=O)(=O)c2c(Cl)cccc2Cl)o1	-6.7	-3.5	1.2	1.1	-0.5
O=C(CSc1ncnc2nc[nH]c12)c1ccc(Cl)cc1	5.7	-1.4	14.2	1.8	2.5

Screening results (PubChem)
